# The list is not random: actives were taken first. Their share in the collection is about 3.4%.
# GPR151 ag = human GPR151 activation. PathHunter beta-arrestin GPR151 cells, luminescence. activation, % at 11.2 µM. 650,000 tested, 1% active; in the data active = activation above about 4.9%;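 note: 0% = median of compound wells and 100% = cells with positive control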
# Target sequence (Q8TDV0 whole entry, looked up): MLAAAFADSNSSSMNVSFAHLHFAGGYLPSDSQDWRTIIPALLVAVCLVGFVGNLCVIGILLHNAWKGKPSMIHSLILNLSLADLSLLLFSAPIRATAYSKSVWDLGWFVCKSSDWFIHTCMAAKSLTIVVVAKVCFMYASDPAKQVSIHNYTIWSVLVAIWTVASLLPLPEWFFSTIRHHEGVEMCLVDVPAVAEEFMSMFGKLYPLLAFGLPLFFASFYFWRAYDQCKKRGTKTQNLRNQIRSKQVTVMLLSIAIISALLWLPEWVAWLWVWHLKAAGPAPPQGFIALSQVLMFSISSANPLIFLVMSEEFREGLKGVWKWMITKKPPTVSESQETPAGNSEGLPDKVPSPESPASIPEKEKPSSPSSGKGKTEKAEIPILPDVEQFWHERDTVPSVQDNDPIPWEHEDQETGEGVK
# FBW7 act = activators of human E3 ligase FBW7; Q969H0; AlphaScreen FBW7–phospho-cyclin E peptide binding, activator screen; normalized activity (activation), % at 26.1 µM; 650,000 tested, 0.13% active; AID 1259310; in the data active = normalized activity above about 1.9%;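 note: purified mutant Fbw7 with reduced substrate affinity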
# TEAD-YAP inh = TEAD-YAP interaction inhibition; HEK-TIYL cells, TEAD-Gal4/YAP UAS-luciferase luminescence; inhibition, % at 9.12 µM; 640,000 tested, 1.4% active; in the data active = inhibition above about 32%;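 note: 0% = median of test compound wells and 100% = reference inhibitor wells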
# MITF inh = inhibitors of human MITF. AlphaScreen MITF homodimerization, bead proximity signal. inhibition, % at 2.6 µM. 650,000 tested, 0.91% active. AID 1259374; in the data active = inhibition above about 50%;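 note: 0% = vehicle wells with protein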
# MITF inh conf = human MITF inhibition, confirmation | shares compounds with MITF inh | AlphaScreen MITF homodimerization, biotin/His-MITF beads | inhibition, % at 2.6 µM | 4,700 tested, 16% active | AID 1259372;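 active = inhibition above a cutoff derived from the DMSO control wells, cut at about 28% in these data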;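 note: 0% = MITF dimer wells with DMSO only; inhibitors lower the bead chemiluminescence by keeping MITF from dimerizing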
# AS interf DR = optically interferes with AlphaScreen signal in dose response. shares compounds with MITF inh. AlphaScreen optical interference counterscreen, cell-free. IC50, µM. 480 tested, 6% active; call rule not given here
# AS interf ctr = optically interferes with AlphaScreen signal; AID 1259376; shares compounds with MITF inh; inhibition, % at 2.6 µM; LysRS AlphaScreen counterscreen, signal interference, triplicate; 4,700 tested, 7.6% active;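 active = inhibition above a cutoff derived from the DMSO control wells, cut at about 30% in these data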
# An asterisk follows results filed as active; x = no result given.
SMILES,GPR151 ag,FBW7 act,TEAD-YAP inh,MITF inh,MITF inh conf,AS interf ctr,others
COCCN1CCCc2ccc(NC(=O)c3ccc(C)cc3)cc21,-2,1,-54,54*,7,2,
O=S(=O)(c1ccccc1)N1CCN(Cc2ccccc2Br)CC1,0,0,6,73*,10,16,
CCOC(=O)CCCCC(=O)c1c(C)n(C(=O)c2ccco2)c(=O)n1C(=O)c1ccco1,0,-1,-1,99*,102*,80*,
COc1cc(/C=C2/SC(=Nc3ccccc3)NC2=O)ccc1O,0,0,0,1,x,x,
COc1cccc(C(=O)N2CCC3(CC2)CC3C(=O)NCCCc2ccccc2)c1OC (configuration not stated),0,1,-1,73*,-3,-3,
Cc1cc(C)cc(Cn2c(NCCCN3CCOCC3)cc(=O)n(C)c2=O)c1,1,0,-6,70*,11,19,
Cc1sc(NC(=O)c2cnccn2)nc1-c1ccc2c(c1)CCN2C(=O)C1CCCCC1,1,0,0,7,x,x,
CC(=O)c1cccc(NC(=S)NCCn2cc(Cl)cn2)c1,1,0,2,68*,13,9,
N#CCCN1CCN(S(=O)(=O)c2ccccc2Br)CC1,1,0,4,78*,-7,6,
CC1CCN(CCCNC(=O)C2CC(=O)N(CCc3ccccc3)C2)CC1 (configuration not stated),-2,0,2,107*,-9,-3,
O=c1oc2c(-c3ccc(Cl)cc3Cl)cc(O)cc2s1,2,0,7,-10,x,x,
COCCN1C(=O)c2ccccc2C(C(=O)N2CCN(c3cccc(Cl)c3)CC2)C1c1ccc(F)cc1 (configuration not stated),-2,0,-1,25,x,x,
CCCn1c(/C=N/Nc2nc3ccccc3[nH]2)nc2ccccc21,1,0,1,17,x,x,
S=c1n(CN2CCOCC2)nc(Cc2ccccc2)n1-c1ccccc1,0,0,-4,1,x,x,
O=C(NCc1cccnc1)c1ccnc(-c2cccs2)c1,0,0,9,51*,30*,-3,AS interf DR=>6.9
CCOc1ccc(NC(=O)CSc2nnc(-c3ccncc3)n2CCCN(C)C)cc1,-1,0,3,53*,9,9,
CC1CCCC(N2CCN(Cc3ccccc3F)CC2)C1 (configuration not stated),-1,0,-4,63*,-7,-3,
O=C(COC(=O)c1cc(=O)c2ccccc2o1)NCc1ccc(Cl)cc1,-1,0,11,52*,-9,-5,
CN(CCOc1ccccc1)CC(=O)Nc1ccc(C(F)(F)F)cc1,-1,0,0,66*,-17,2,
COc1ccc(NC(=O)C2=C(C)Nc3ncnn3C2c2ccccc2F)cc1 (configuration not stated),1,0,-18,-2,x,x,
CC(C)(C)NC(=O)COC(=O)c1ccc(I)cc1,-2,0,7,6,x,x,
Cc1c(-c2cnn(C)c2)ccc2cnc(Nc3ccc(-n4cnc(N5CCOCC5)n4)cc3)nc12,2,0,29,14,x,x,
COc1ccc(NC(=O)CN(C)CC(=O)Nc2ccccc2SC)cc1,2,0,-3,75*,4,12,
CN1CCN(CCOCCOc2cccc(Cl)c2Cl)CC1,-1,0,-5,51*,5,14,
Cc1nc(N(C)c2ccc(C(C)C)cc2)c2c(C)c(C(=O)Nc3ccc(C)c(F)c3)sc2n1,0,0,-8,-12,x,x,
Cc1nc2ccc(NS(=O)(=O)c3ccc(O)c(C(=O)O)c3)cc2s1,0,0,10,35,x,x,
C=CCSc1nc2c(c(=O)[nH]c(=O)n2C)n1Cc1ccccc1Cl,1,0,-3,4,x,x,
Cc1ccc(S(=O)(=O)Nc2cc3c4c(oc3cc2C)CCCC4=O)cc1,1,0,10,8,x,x,
COC(=O)C1=C(N)N(c2cccc(Cl)c2C)C2=C(C(=O)CC(C)(C)C2)C1c1cccnc1 (configuration not stated),1,0,-15,4,x,x,

# Screening results as filed in PubChem.
